# Reference: PubChem BioAssay (EPA / NIEHS)
# Records with an inconclusive call do not appear. The source made the active and inactive calls. How the source made its calls, unless noted: active means hit-call score of the fitted dose curve at least 0.9, where 1 is the maximum; inactive means score below 0.9.
# Tests used:
# [1] = ACEA_ER_80hr: ACEA Biosciences xCELLigence Real-Time Cell Analysis on Estrogen Receptor Agonism for Proliferation (AID 2282667; active means hit-call score of the fitted dose curve at least 0.9, where 1 is the maximum); settings: T47D proliferation, impedance (xCELLigence), 80 h
# In short: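 Estrogen-driven proliferation is captured as electrode impedance in T47D cells 80 h after compound addition. Test articles ran at 8 concentrations, 1:4 dilutions from 100 uM final, in two replicate plates.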
# [2] = ATG_CRE_CIS: Attagene CIS-FACTORIAL HepG2 Assay for human cAMP Responsive Element (CRE) binding protein 3 (AID 2282926); settings: HepG2 CRE cis-reporter, Attagene multiplexed mRNA; actives raise or lower the signal
# In short: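 Liver-derived HepG2, transfected with a CRE-containing reporter panel, exposed 24 h; transcript levels sized and quantified by capillary electrophoresis of labelled amplicons; signal changes either way referenced to vehicle.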
# [3] = molecular target: CCAAT/enhancer-binding protein beta (Homo sapiens) (UniProt P17676); test: ATG_C_EBP_CIS: Attagene CIS-FACTORIAL HepG2 Assay for human CCAAT/Enhancer Binding Protein (C/EBP) beta (AID 2282927); settings: HepG2 Attagene cis-factorial transcription factor reporter; actives raise or lower the signal
# In short: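 RT-PCR/capillary electrophoresis fluorescence of reporter mRNA, 24 h post-dose, in HepG2 cells carrying transfected cis-promoter reporter units. Bidirectional curve fitting against DMSO baseline captures gain or loss of signal.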
# [4] = ATG_CMV_CIS: Attagene CIS-FACTORIAL HepG2 Assay for human CMV (Internal Marker) (AID 2282928); settings: HepG2 CMV promoter reporter, transcription factor profiling; actives raise or lower the signal;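 further: endpoint acts as a background internal control marker rather than a target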
# In short: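 Reporter transcripts from transfected HepG2 cells are isolated after 24 h of chemical dosing, reverse-transcribed and amplified. Fragments labeled with 6-FAM are cut with HpaI and quantified by capillary electrophoresis; DMSO defines baseline.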
# [5] = ATG_DR4_LXR_CIS: Attagene CIS-FACTORIAL HepG2 Assay for human Liver X Receptor (LXR), DR4 submotif (AID 2282929); settings: HepG2 Attagene DR4 cis-reporter, mRNA transcription; actives raise or lower the signal
# In short: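 Fluorescence intensity of labelled reporter cDNA fragments, separated by capillary electrophoresis, gives the signal. HepG2 cells bearing cis-regulated reporter constructs were treated 24 h; activity fitted bidirectionally relative to DMSO negative control.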
# [6] = ATG_AP_1_CIS: Attagene CIS-FACTORIAL HepG2 Assay for human Activator Protein 1 (AP-1) (AID 2282931); settings: HepG2 Attagene cis-factorial AP-1 reporter mRNA; actives raise or lower the signal
# In short: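 Multiplexed HepG2 reporter assay, 24 h dosing. mRNA induction detected by RT-PCR plus capillary electrophoresis. Activity fitted in both directions against DMSO.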
# [7] = ATG_AP_2_CIS: Attagene CIS-FACTORIAL HepG2 Assay for human Activator Protein 2 (AP-2) (AID 2282932); settings: HepG2 AP-2 cis-reporter, Attagene transcription factor profiling; actives raise or lower the signal
# In short: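 Assay in transfected HepG2 with promoter-regulated reporters, 24 h incubation after dosing. Signal is reporter mRNA fluorescence (RT-PCR, capillary electrophoresis), analysed for both increases and decreases relative to DMSO controls.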
# [8] = ATG_BRE_CIS: Attagene CIS-FACTORIAL HepG2 Assay for human Bone Morphogenetic Protein (BMP) Response Element (BRE) (AID 2282933); settings: HepG2 BMP response element reporter, Attagene transcription factor profiling; actives raise or lower the signal
# In short: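 Transient MRTU transfection of human HepG2 liver cells; 24 h compound treatment; total RNA isolated, reverse-transcribed, PCR-amplified, 6-FAM labelled, HpaI-cut, capillary electrophoresis. DMSO = negative control/baseline, bidirectional fit.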
# [9] = molecular target: Retinoic acid receptor alpha (Homo sapiens) (UniProt P10276); test: ATG_DR5_RAR_CIS: Attagene CIS-FACTORIAL HepG2 Assay for human Retinoic Acid Receptor Alpha (RARE), DR5 submotif (AID 2282934); settings: HepG2 Attagene cis-factorial RARE DR5 reporter, mRNA; actives raise or lower the signal;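 on AC50: reporter responds to endogenous RAR alpha beta and gamma in HepG2 not RARA alone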
# In short: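 HepG2 cells transiently transfected with multiplexed reporter units under cis (DR5 RARE) promoters, so endogenous transcription factor activity is measured. After 24 h compound exposure, reporter mRNA is quantified by RT-PCR with fluorescent labelling and capillary electrophoresis; bidirectional fitting versus DMSO.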
# [10] = ATG_E_Box_CIS: Attagene CIS-FACTORIAL HepG2 Assay for human Enhancer Box (E-box) (AID 2282936); settings: HepG2 E-box cis-reporter transcription, actives raise or lower the signal
# In short: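 Measured 24 h post-dosing in HepG2 cells transfected with multiple cis-regulated reporter units, signal being reporter mRNA induction detected by fluorescent RT-PCR with capillary electrophoresis; gain or loss fitted against DMSO.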
# [11] = ATG_EGR_CIS: Attagene CIS-FACTORIAL HepG2 Assay for human Early Growth Response 1 (EGR1) (AID 2282938); settings: HepG2 Attagene CIS-FACTORIAL EGR reporter mRNA; actives raise or lower the signal
# In short: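 Activity is taken as induction or loss of reporter mRNA versus DMSO, fitted bidirectionally. Transcripts from cis-regulated reporter units in transiently transfected HepG2 were measured after 24 h by RT-PCR with capillary electrophoresis.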
# [12] = ATG_M_19_CIS: Attagene CIS-FACTORIAL HepG2 Assay for M19 Transcription Factor (Internal Marker) (AID 2282939); settings: HepG2 Attagene CIS-FACTORIAL M19 internal marker reporter; actives raise or lower the signal
# In short: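 Transfect HepG2 with MRTU reporter library → dose chemical, 24 h → isolate total RNA, reverse-transcribe with oligo(dT) → PCR, 6-FAM label, HpaI cut (2 h, 37 C) → capillary electrophoresis. Bidirectional fit vs DMSO.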
# [13] = ATG_ERE_CIS: Attagene CIS-FACTORIAL HepG2 Assay for Estrogen Response Element (ERE) (AID 2282940); settings: HepG2 ERE cis-reporter, Attagene RNA transcript; actives raise or lower the signal
# In short: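 Transient MRTU transfection of human HepG2; cis-element promoters; 24 h dosing; total RNA → RT (oligo dT) → PCR → 6-FAM primer extension → HpaI digest → CE fluorescence. Bidirectional fit, DMSO baseline.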
# [14] = ATG_Ets_CIS: Attagene CIS-FACTORIAL HepG2 Assay for human Erythroblast Transformation Specific (ETS) (AID 2282941); settings: HepG2 ETS cis-reporter transcription, actives raise or lower the signal
# In short: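 Bidirectional fit versus DMSO of reporter mRNA signal, detected by RT-PCR and capillary electrophoresis in HepG2 cells transiently transfected with cis-element reporters and dosed 24 h.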
# [15] = molecular target: Hepatocyte nuclear factor 3-beta (Homo sapiens) (UniProt Q9Y261); test: ATG_FoxA2_CIS: Attagene CIS-FACTORIAL HepG2 Assay for human Forkhead box A2 (FOXA2) (AID 2282942); settings: HepG2 cis-reporter transcription factor activity, 24 h; actives raise or lower the signal
# In short: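 Reporter transcript induction is measured by fluorescence after capillary electrophoresis of RT-PCR products from HepG2 cells exposed 24 h. Cis-regulated reporter units report endogenous factor activity; curves fitted both directions against DMSO.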
# [16] = ATG_FoxO_CIS: Attagene CIS-FACTORIAL HepG2 Assay for human Forkhead box O (FoxO) (AID 2282943); settings: HepG2 Attagene cis-reporter, FoxO element, mRNA; actives raise or lower the signal
# In short: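 HepG2 cells transiently transfected with cis-promoter-driven multiple reporter transcription units; 24 h after chemical dosing, reporter mRNA quantified by RT-PCR, fluorescent primer extension, HpaI digestion and capillary electrophoresis. Bidirectional fitting versus DMSO baseline.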
# [17] = ATG_GATA_CIS: Attagene CIS-FACTORIAL HepG2 Assay for human GATA Binding Protein (AID 2282944); settings: HepG2 GATA cis-element reporter, Attagene multiplex mRNA; actives raise or lower the signal
# In short: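 Transient MRTU transfection, HepG2, 24 h compound exposure. Total RNA → oligo(dT) RT → PCR → 6-FAM primer extension → HpaI cut → CE. Bidirectional fit vs DMSO.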
# [18] = molecular target: Transcription factor E2F1 (Homo sapiens) (UniProt Q01094); test: ATG_E2F_CIS: Attagene CIS-FACTORIAL HepG2 Assay for human E2F Transcription Factor 1 (AID 2282935); settings: HepG2 Attagene cis-reporter, E2F reporter RNA transcripts; actives raise or lower the signal
# In short: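 In this cis-factorial format, endogenous factor activity drives transfected reporters in HepG2; transcripts collected at 24 h are quantified by fluorescence after RT-PCR and capillary separation.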
# [19] = ATG_M_61_CIS: Attagene CIS-FACTORIAL HepG2 Assay for M61 Transcription Factor (Internal Marker) (AID 2282937); settings: HepG2 Attagene CIS-FACTORIAL M61 internal marker reporter; actives raise or lower the signal
# In short: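 Endogenous transcription factor activity in HepG2 is read through transiently transfected cis-element reporter units. After 24 h dosing, RNA undergoes reverse transcription, PCR and primer extension with 6-FAM before capillary electrophoresis; DMSO-referenced bidirectional fit.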
# [20] = molecular target: Aryl hydrocarbon receptor (Homo sapiens) (UniProt P35869); test: ATG_Ahr_CIS: Attagene CIS-FACTORIAL HepG2 Assay for human Aryl Hydrocarbon Receptor (Ahr) (AID 2282930); settings: HepG2 AhR cis-factorial reporter transcription; actives raise or lower the signal
# In short: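 HepG2 cells transiently transfected with cis-element-driven multiplexed reporter transcription units; endogenous transcription factor activity measured as reporter mRNA 24 h after dosing. RT-PCR, 6-FAM labelling, HpaI digestion, capillary electrophoresis; bidirectional fitting versus DMSO baseline.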
# Sequence of Transcription factor E2F1 (Homo sapiens) (Q01094 whole entry, looked up): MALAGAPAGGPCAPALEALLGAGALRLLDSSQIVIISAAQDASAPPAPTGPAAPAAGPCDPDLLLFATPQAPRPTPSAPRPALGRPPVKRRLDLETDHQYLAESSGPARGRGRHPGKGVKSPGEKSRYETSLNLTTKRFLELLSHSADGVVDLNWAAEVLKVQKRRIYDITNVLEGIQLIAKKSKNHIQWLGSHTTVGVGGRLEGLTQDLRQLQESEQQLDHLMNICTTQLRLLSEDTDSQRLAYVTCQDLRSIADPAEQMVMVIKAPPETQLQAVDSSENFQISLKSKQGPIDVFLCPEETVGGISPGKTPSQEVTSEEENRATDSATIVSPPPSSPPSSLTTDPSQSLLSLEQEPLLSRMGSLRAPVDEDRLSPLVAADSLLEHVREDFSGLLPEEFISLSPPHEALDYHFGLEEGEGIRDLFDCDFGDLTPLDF
# Sequence of CCAAT/enhancer-binding protein beta (Homo sapiens) (P17676 whole entry, looked up): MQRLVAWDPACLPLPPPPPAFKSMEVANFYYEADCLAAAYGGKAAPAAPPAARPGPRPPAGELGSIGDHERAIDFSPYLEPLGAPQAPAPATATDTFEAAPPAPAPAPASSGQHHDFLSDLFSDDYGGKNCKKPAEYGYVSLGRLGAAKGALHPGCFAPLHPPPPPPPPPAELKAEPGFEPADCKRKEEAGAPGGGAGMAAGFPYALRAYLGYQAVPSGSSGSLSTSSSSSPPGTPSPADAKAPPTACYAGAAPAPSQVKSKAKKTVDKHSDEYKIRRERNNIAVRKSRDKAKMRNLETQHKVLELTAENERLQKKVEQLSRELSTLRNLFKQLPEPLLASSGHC
# Sequence of Hepatocyte nuclear factor 3-beta (Homo sapiens) (Q9Y261 whole entry, looked up): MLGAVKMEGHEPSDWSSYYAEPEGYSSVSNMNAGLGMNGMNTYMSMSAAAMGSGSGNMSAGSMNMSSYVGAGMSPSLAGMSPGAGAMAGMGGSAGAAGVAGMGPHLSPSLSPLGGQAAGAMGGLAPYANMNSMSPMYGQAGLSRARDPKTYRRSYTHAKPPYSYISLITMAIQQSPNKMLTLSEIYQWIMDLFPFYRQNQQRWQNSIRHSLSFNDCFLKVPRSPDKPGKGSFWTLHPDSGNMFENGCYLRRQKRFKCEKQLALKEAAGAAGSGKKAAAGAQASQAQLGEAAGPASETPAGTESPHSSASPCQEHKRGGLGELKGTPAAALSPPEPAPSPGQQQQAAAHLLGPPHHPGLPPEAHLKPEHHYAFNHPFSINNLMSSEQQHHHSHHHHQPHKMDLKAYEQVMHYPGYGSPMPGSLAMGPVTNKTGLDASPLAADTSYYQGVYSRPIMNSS
# Sequence of Retinoic acid receptor alpha (Homo sapiens) (P10276 whole entry, looked up): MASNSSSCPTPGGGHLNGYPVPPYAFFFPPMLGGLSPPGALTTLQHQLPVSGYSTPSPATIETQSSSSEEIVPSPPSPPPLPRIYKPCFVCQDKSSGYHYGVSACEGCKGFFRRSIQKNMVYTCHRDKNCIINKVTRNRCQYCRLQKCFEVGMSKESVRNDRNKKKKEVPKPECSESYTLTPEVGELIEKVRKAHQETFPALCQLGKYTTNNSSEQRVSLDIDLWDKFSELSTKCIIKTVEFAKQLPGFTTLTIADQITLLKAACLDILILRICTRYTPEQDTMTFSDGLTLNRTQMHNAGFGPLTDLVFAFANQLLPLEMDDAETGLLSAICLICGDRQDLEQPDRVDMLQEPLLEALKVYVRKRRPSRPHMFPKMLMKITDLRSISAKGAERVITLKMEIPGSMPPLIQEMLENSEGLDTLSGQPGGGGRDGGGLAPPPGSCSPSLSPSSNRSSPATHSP
# Sequence of Aryl hydrocarbon receptor (Homo sapiens) (P35869 whole entry, looked up): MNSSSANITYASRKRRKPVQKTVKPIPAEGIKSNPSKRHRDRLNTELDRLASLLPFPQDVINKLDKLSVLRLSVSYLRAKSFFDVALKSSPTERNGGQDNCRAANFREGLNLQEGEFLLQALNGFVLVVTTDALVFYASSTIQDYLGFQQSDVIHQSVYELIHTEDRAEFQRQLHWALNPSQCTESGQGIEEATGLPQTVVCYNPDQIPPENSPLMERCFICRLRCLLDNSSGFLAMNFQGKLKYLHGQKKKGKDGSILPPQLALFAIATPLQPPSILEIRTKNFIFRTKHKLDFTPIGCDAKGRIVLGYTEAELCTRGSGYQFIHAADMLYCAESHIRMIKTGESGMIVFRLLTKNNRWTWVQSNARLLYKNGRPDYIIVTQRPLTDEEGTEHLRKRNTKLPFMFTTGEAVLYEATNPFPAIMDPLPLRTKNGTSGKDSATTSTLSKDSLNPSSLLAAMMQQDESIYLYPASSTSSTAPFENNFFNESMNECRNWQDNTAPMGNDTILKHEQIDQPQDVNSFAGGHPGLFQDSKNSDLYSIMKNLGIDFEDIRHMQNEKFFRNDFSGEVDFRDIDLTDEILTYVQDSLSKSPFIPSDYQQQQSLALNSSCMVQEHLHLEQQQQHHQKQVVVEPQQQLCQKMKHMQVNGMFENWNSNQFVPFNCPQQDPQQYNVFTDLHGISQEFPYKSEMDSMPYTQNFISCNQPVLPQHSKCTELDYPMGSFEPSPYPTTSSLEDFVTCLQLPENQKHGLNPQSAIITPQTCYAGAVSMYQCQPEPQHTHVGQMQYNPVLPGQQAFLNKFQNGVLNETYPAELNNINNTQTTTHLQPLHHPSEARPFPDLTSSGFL
smiles,measurement,setting,value
CCNc1nc(NC(C)(C)C)nc(OC)n1,outcome,[1],inactive
same,outcome,[2],inactive
same,outcome,[3],inactive
same,outcome,[4],inactive
same,outcome,[5],inactive
same,outcome,[6],inactive
same,outcome,[7],inactive
same,outcome,[8],inactive
same,outcome,[9],inactive
same,outcome,[10],inactive
same,outcome,[11],inactive
same,outcome,[12],inactive
same,outcome,[13],inactive
same,outcome,[14],inactive
same,outcome,[15],inactive
same,outcome,[16],inactive
same,outcome,[17],inactive
CCCCCC[C@@H](O)C/C=C\CCCCCCCC(=O)OCC(O)CO (stereo partly specified),outcome,[1],inactive
same,outcome,[2],inactive
same,outcome,[3],inactive
same,AC50,[4],131 µM (active)
same,AC50,[5],163 µM (active)
same,AC50,[6],75.7 µM (active)
same,AC50,[7],158 µM (active)
same,outcome,[8],inactive
same,outcome,[9],inactive
same,outcome,[10],inactive
same,AC50,[11],151 µM (active)
same,outcome,[12],inactive
same,outcome,[13],inactive
same,AC50,[14],178 µM (active)
same,outcome,[15],inactive
same,AC50,[16],178 µM (active)
CCCCCCCCCC[N+](C)(CCCCCCCCCC)CCC[Si](OC)(OC)OC,outcome,[1],inactive
same,AC50,[2],17.5 µM (active)
same,AC50,[3],18.2 µM (active)
same,outcome,[4],inactive
same,outcome,[5],inactive
same,outcome,[6],inactive
same,outcome,[8],inactive
same,AC50,[9],16.9 µM (active)
same,outcome,[18],inactive
same,AC50,[10],17.8 µM (active)
same,outcome,[19],inactive
same,AC50,[11],7.33 µM (active)
same,AC50,[12],17.8 µM (active)
same,outcome,[13],inactive
same,AC50,[15],17.7 µM (active)
same,outcome,[16],inactive
same,AC50,[17],14.1 µM (active)
CC(C)C(=O)OCCc1ccccc1,outcome,[1],inactive
same,outcome,[2],inactive
same,outcome,[3],inactive
same,outcome,[4],inactive
same,outcome,[5],inactive
same,outcome,[6],inactive
same,outcome,[8],inactive
same,outcome,[9],inactive
same,outcome,[18],inactive
same,outcome,[10],inactive
same,outcome,[19],inactive
same,outcome,[11],inactive
same,outcome,[12],inactive
same,outcome,[13],inactive
same,outcome,[14],inactive
same,outcome,[15],inactive
same,outcome,[16],inactive
same,outcome,[17],inactive
CC(C)CCOCc1ccccc1,outcome,[1],inactive
same,outcome,[2],inactive
same,outcome,[3],inactive
same,outcome,[4],inactive
same,outcome,[20],inactive
same,outcome,[6],inactive
same,outcome,[7],inactive
same,outcome,[8],inactive
same,outcome,[9],inactive
same,outcome,[18],inactive
same,outcome,[10],inactive
same,outcome,[19],inactive
same,outcome,[11],inactive
same,outcome,[12],inactive
same,outcome,[13],inactive
same,outcome,[14],inactive
same,outcome,[15],inactive
same,outcome,[16],inactive
same,outcome,[17],inactive
O=C(Oc1ccccc1)c1ccccc1C(=O)Oc1ccccc1,outcome,[1],inactive
same,outcome,[2],inactive
same,outcome,[3],inactive
same,outcome,[4],inactive
same,outcome,[5],inactive
same,AC50,[6],46.3 µM (active)
same,outcome,[7],inactive
same,outcome,[8],inactive
same,outcome,[9],inactive
same,outcome,[18],inactive
same,outcome,[10],inactive
same,outcome,[19],inactive
same,outcome,[11],inactive
same,outcome,[12],inactive
same,outcome,[13],inactive
same,outcome,[14],inactive
same,outcome,[15],inactive
same,outcome,[16],inactive
same,outcome,[17],inactive
COc1cc(O)c(C(=O)c2ccccc2)cc1S(=O)(=O)O,outcome,[1],inactive
same,outcome,[2],inactive
same,outcome,[3],inactive
same,outcome,[4],inactive
same,outcome,[5],inactive
same,outcome,[6],inactive
same,outcome,[7],inactive
same,outcome,[8],inactive
same,outcome,[9],inactive
same,outcome,[18],inactive
same,outcome,[10],inactive
same,outcome,[19],inactive
same,outcome,[11],inactive
same,outcome,[12],inactive
same,AC50,[13],56 µM (active)
same,outcome,[14],inactive
same,outcome,[15],inactive
same,outcome,[17],inactive
COc1ccc(-c2coc3cc(O)cc(O)c3c2=O)cc1,AC50,[1],0.673 µM (active)
same,outcome,[2],inactive
same,outcome,[3],inactive
same,AC50,[4],21.6 µM (active)
same,outcome,[5],inactive
same,AC50,[6],64 µM (active)
same,outcome,[7],inactive
same,AC50,[8],67.2 µM (active)
same,outcome,[9],inactive
same,outcome,[10],inactive
same,outcome,[11],inactive
same,outcome,[12],inactive
same,AC50,[13],0.397 µM (active)
same,outcome,[14],inactive
same,outcome,[15],inactive
same,outcome,[16],inactive
same,outcome,[17],inactive
